In all, about 31,000 sequences went through this assay and about 1,400 (4.5%) were called active.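 The calls were made as follows: active = median seed-adjusted z-score above 1 or below -1; inactive = the rest.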 Many of the other results were omitted from the sample, so actives are more common in it than they were.

A short description of the experiment: Novel Modifiers of Survival Motor Neuron (SMN) Protein: Gene Identification via Genome-wide siRNA Screen.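 Also: luminescence tracks full-length SMN protein made from the SMN2 reporter.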 To be noted: HEK293T SMN2-luciferase reporter, siRNA knockdown, 72 h; actives lie on both sides. In a few lines:
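Each of three siRNAs per gene is reverse-transfected (1 pmol) into reporter HEK293T cells whose luciferase output tracks SMN protein level. After 72 h culture, ONE-Glo luminescence is control-normalized, log10-transformed and MAD-standardized; Common Seed Analysis deprioritizes seed-driven hits.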
Take GGCCUUUGGUGAAAACCGUTT against CLDN11: the median seed-adjusted z-score was 0.268 (inactive).

As for CACUUGAUGUUAUUCGUGUTT against MOAP1, the median seed-adjusted z-score is 0.0405 (inactive).

Regarding GAGAGAUCAUUGCAAAGCATT against HNRNPM, the median seed-adjusted z-score is 0.499 (inactive).

As for UAAAGUUCUUUUAUCCAUUTT against UBE2D3, the median seed-adjusted z-score is 1.62 (active).

As to GCCUCACCUCAAUUGCAAATT against ANP32D, the median seed-adjusted z-score is -0.714 (inactive).

In the case of CGCCCGCGAUUACUACCAUTT against HSPA12B, the median seed-adjusted z-score was -0.141 (inactive).

In the case of GUUCAUAUGUGACAUCUUUTT against ZFP36L1, the median seed-adjusted z-score is -0.933 (inactive).

With CACCCACACCGGAUUGAAATT against BAG5, the median seed-adjusted z-score was -0.0153 (inactive).

Regarding GCUACGAGUUUACUAUCUUTT against TNIK, the median seed-adjusted z-score was 0.154 (inactive).

Regarding UCUCCUUCUUCGGAACGAATT against SCAMP5, the median seed-adjusted z-score was -0.303 (inactive).

Turning to CAACCACCCUCACAUCAUUTT against NUAK2, the median seed-adjusted z-score is -0.0601 (inactive).

Regarding CUUAAUCACUUGCAUAAAATT against GALR1, the median seed-adjusted z-score was -0.721 (inactive).

As to GAAACACGUCAGUCCUAAUTT against LHX8, the median seed-adjusted z-score is 0 (inactive).

As for CUACACCUGUUUCAACAGATT against USPL1, the median seed-adjusted z-score was -1.87 (active).

Take GAACAACACGACCAACAGATT against PRKD2: the median seed-adjusted z-score was 0.00493 (inactive).

Regarding GGCAAUGCUUUACUAUGAATT against ABCG8, the median seed-adjusted z-score is -0.0233 (inactive).

Regarding AGAAAGUACUGCACAGAGATT against PCDH8, the median seed-adjusted z-score was -1.03 (active).

CCUUCGAGCUGCUAUUAAUTT against TLR10: the median seed-adjusted z-score was -0.363 (inactive).

Take GCAUCUAUGUAACAAAGAUTT against DLG4: the median seed-adjusted z-score was -0.498 (inactive).

Regarding GAAGAUGUAUGGAAUUCUUTT against DARC, the median seed-adjusted z-score is 0.0814 (inactive).

Regarding GGAUCUCAUGAGGCGAAUATT against EIF5, the median seed-adjusted z-score is 0.362 (inactive).

Consider CCAUCGUUUUGGUCUUGUATT against VN1R2, for which the median seed-adjusted z-score was -0.151 (inactive).

Regarding GGGAAUAGCUUAUCUUGUUTT against RFC4, the median seed-adjusted z-score is -0.386 (inactive).

In the case of ACACUCUUGUGGUCAAGAATT against HNRNPC, the median seed-adjusted z-score was -2.15 (active).

Regarding GCACCGUCUAUGUCACCAUTT against GAL3ST3, the median seed-adjusted z-score was -0.54 (inactive).

As for GGAUUUUAUUCUUCACCGUTT against RBMS3, the median seed-adjusted z-score is 0.0976 (inactive).

GCUUGUUCGGCUACACGAATT against CYP8B1: the median seed-adjusted z-score was 0 (inactive).

In the case of GGUGUUUGAUAUACAGAGGTT against RABL2A, the median seed-adjusted z-score is 0.794 (inactive).

As to GCACGUCGAGCAAUCCAAATT against MYOD1, the median seed-adjusted z-score is 0.309 (inactive).

Turning to GGAAUUGGUUUCAGUCAAATT against RCOR1, the median seed-adjusted z-score is -1.13 (active).

In the case of UGGUGUCGCUGGAGAAGUATT against GPX7, the median seed-adjusted z-score was -0.971 (inactive).

On to CUACCAAUAUGAUAGGUUATT against DDX17, for which the median seed-adjusted z-score was 0.231 (inactive).

For CAACCAACAUUUACAUAUUTT against OPRK1, the median seed-adjusted z-score is -1.08 (active).

Take CUCAGAGAAUAAUCACAAATT against PER2: the median seed-adjusted z-score was -0.113 (inactive).

For CAACGAUAGCUUAUCCCAATT against LPGAT1, the median seed-adjusted z-score was 0.625 (inactive).

In the case of GCAUGAUCUAGAUCGAGUATT against UQCRFS1, the median seed-adjusted z-score is -1.28 (active).

As for GCCUUUGGUUCGCAAGUUUTT against DYRK2, the median seed-adjusted z-score was 0 (inactive).

Regarding GGACUUCAAUAUCGCAGUATT against PLCE1, the median seed-adjusted z-score was 0.597 (inactive).

On to CUACUUCCUUUAUCCCGAUTT against BDH1, for which the median seed-adjusted z-score is -0.0253 (inactive).

As to GUACAGGCCCUACAUCAUUTT against LRP5, the median seed-adjusted z-score was -1 (active).

Consider GGCUGUAAACUGCGCAUCATT against APOBEC2, for which the median seed-adjusted z-score was 0.232 (inactive).

CUGGUACAGUGAUCGGGAATT against PCDH12: the median seed-adjusted z-score was 0.0177 (inactive).

Take GAAUGCAGGGAGAAACUUATT against TRIM64: the median seed-adjusted z-score is -0.024 (inactive).

In the case of CCCAAGAAAUAUUAACAUUTT against AP3S1, the median seed-adjusted z-score was 0.787 (inactive).

On to GCUAUGUCAUCACUACCAATT against KCNAB3, for which the median seed-adjusted z-score was 0.0697 (inactive).

AGACUGUAUUGCAGGGUGATT against MAFK: the median seed-adjusted z-score is 1.73 (active).

Regarding GUAACUGCAUUCAACUUGATT against OSMR, the median seed-adjusted z-score was 0.548 (inactive).

In the case of GGCUUCAGGUUAUAGUCAATT against OTX2, the median seed-adjusted z-score was -0.00351 (inactive).

As for CAACUAGUGGAGAAGAUCATT against FAM63B, the median seed-adjusted z-score was 0.111 (inactive).

Regarding CAGUCAACCUGAUUUGAGATT against SOX7, the median seed-adjusted z-score is -0.387 (inactive).

As to GCUGUGAAAUUGUUUCGAATT against IREB2, the median seed-adjusted z-score was 0 (inactive).

With GUUUGUAGGUCGUCAGAAATT against NDUFS6, the median seed-adjusted z-score was -0.0128 (inactive).

Turning to CCACAGAGAUAAGCAGUCATT against IL15RA, the median seed-adjusted z-score was -0.0113 (inactive).

Regarding ACACCACGCUCAACAUCAATT against ZBED1, the median seed-adjusted z-score is 0.0567 (inactive).

In the case of CAAUCCUGUAUCUACCGUATT against OVCH1, the median seed-adjusted z-score is 0.0211 (inactive).

For the sequence CGGAUGCACAAGCUAAAUATT against BHLHA15, the median seed-adjusted z-score was -0.199 (inactive).

GGCACGGUUUUGGUCGAAATT against FREM2: the median seed-adjusted z-score was 0.143 (inactive).

On to GCACGGUAAUUUUGACAGUTT against CD302, for which the median seed-adjusted z-score was 0.0818 (inactive).

Consider AACUGAACAUAGCAGAAUUTT against ZNF85, for which the median seed-adjusted z-score is -1.01 (active).

Consider CUAGGAAGAUAAUACCAGATT against BTRC, for which the median seed-adjusted z-score was -0.0819 (inactive).

For the sequence GGUGGAUGCUCAAUCCAGATT against FOXO1, the median seed-adjusted z-score was 0.0591 (inactive).

With GGAUGGUUGUGAGCCGCUATT against ZNF784, the median seed-adjusted z-score is 0.291 (inactive).

Turning to GCAUCAGCAUAAGUCCAUUTT against SIAH1, the median seed-adjusted z-score was 1.5 (active).

Regarding GAUUUCUAAUUAACACAAUTT against POLR1D, the median seed-adjusted z-score was -0.0409 (inactive).

For the sequence GAAAACCGCAGAUAAAGUATT against NFRKB, the median seed-adjusted z-score is 0.787 (inactive).

CAACGAGAAUGACUGCUGATT against PTPDC1: the median seed-adjusted z-score was -0.191 (inactive).

For CGCACACGUAGAGACCUUATT against PNN, the median seed-adjusted z-score was 1.29 (active).

With CAGGUAUUGUGGAAAGUAUTT against ADH4, the median seed-adjusted z-score was -0.0991 (inactive).

With GGGACUGGGAUUUACGUUATT against MTMR11, the median seed-adjusted z-score is -0.0244 (inactive).

Turning to CAGUCGUCAUAAUACUGCATT against SMC4, the median seed-adjusted z-score was 0.646 (inactive).

Turning to GAAAACCCUUGUAAGUAUATT against ZNF354A, the median seed-adjusted z-score was 0.401 (inactive).

With CAAGGAGUUUUACCCAGUATT against CYP4Z1, the median seed-adjusted z-score was -0.139 (inactive).

Consider CUAUGAUUAUAGCCGGGUATT against PTPN22, for which the median seed-adjusted z-score is -0.0843 (inactive).

For GCUAGUCUUCUGGAAGUUATT against SRPRB, the median seed-adjusted z-score was 0.000693 (inactive).

As for GCAACGAGUUCAACCUGGATT against RAB11B, the median seed-adjusted z-score was -0.857 (inactive).

Regarding GAAGCUACGUUGACUAUUUTT against HRC, the median seed-adjusted z-score is 1.06 (active).

For CAUCCUGCAGAGUAUCUAATT against EPHA5, the median seed-adjusted z-score was -0.00876 (inactive).

As to CCGGCAAGAUUAUCGAGUATT against HCFC1, the median seed-adjusted z-score is 1.47 (active).

For the sequence GCCCUGACAUUUCCCGAAATT against FOXJ2, the median seed-adjusted z-score is -0.627 (inactive).

Regarding GCGCAAUAAUGAACGGCAATT against GALNT14, the median seed-adjusted z-score is 0 (inactive).

With GGAAGGCUCCAAACGGAAATT against PBRM1, the median seed-adjusted z-score was -0.118 (inactive).

Regarding CAAGAGGGUUUUUACCAUATT against SEC11C, the median seed-adjusted z-score is 0.508 (inactive).

Consider GCAUGUUAUUGAAUUAUCATT against TM9SF2, for which the median seed-adjusted z-score was 1.09 (active).

With GAAUAUUCCUAUAGUGAUATT against MYOZ2, the median seed-adjusted z-score is 0.315 (inactive).

CGACACUGCCGAAUGGAAATT against SRCRB4D: the median seed-adjusted z-score is -0.0568 (inactive).

Take ACAACCCUCUUAAAACUAATT against IGF2: the median seed-adjusted z-score is -0.0306 (inactive).

With GGCAGUUAAUGGAACAAUUTT against MTMR7, the median seed-adjusted z-score is -0.207 (inactive).

Consider CCAAUACAGUGGAACCUAUTT against ATXN1, for which the median seed-adjusted z-score is -0.024 (inactive).

Regarding CGUUCGGUCUGACGCAGUATT against LRP5, the median seed-adjusted z-score is -1 (active).

With GGAACGUGGUACUUAGUUATT against HMGCS1, the median seed-adjusted z-score was 0.0596 (inactive).

In the case of GGAACACCCGUUUAACAAATT against ASH2L, the median seed-adjusted z-score is -0.464 (inactive).

With GCUGCAUCGUAAGACAUUUTT against PCGF6, the median seed-adjusted z-score was 0.536 (inactive).

For the sequence CCAUGUGAGUGUAAGCAGUTT against ZNF490, the median seed-adjusted z-score was 0.00954 (inactive).

With GGACUCAGACGAGUUUUAUTT against CYP11B1, the median seed-adjusted z-score is -0.199 (inactive).

On to GAGGCAGUCUUAGAGGAAATT against SPATA21, for which the median seed-adjusted z-score was -1.03 (active).

GACCGGAUAUGGGCUAUAATT against NEK7: the median seed-adjusted z-score was 0 (inactive).

As for GCAUACAUAUGGUAUAGCATT against DDX20, the median seed-adjusted z-score is -0.0137 (inactive).

CAGUGUAUCUUCAUAAGAUTT against TAF1L: the median seed-adjusted z-score is 0.289 (inactive).

With GGAGGGAUAUGUUCCACGUTT against TP53BP2, the median seed-adjusted z-score is 0.157 (inactive).

On to AGAAAGGUUUUACUACAAUTT against POLR2C, for which the median seed-adjusted z-score is -2.95 (active).

Regarding GAAUGAUAUUGUCCAUCGATT against CDKL5, the median seed-adjusted z-score was -0.256 (inactive).

As for CGUUCGCACAUUCCUUAUATT against KIF6, the median seed-adjusted z-score was -0.0396 (inactive).

With GGAGUGUGCUGAAGACCUATT against GFER, the median seed-adjusted z-score was 0.402 (inactive).

GAGUCGGAGUCGAAGUAGATT against NKTR: the median seed-adjusted z-score is -1.1 (active).

Turning to CCAUGUAUCUGAGUGAUCATT against ERC2, the median seed-adjusted z-score was 0.172 (inactive).

With GAGUCACAUUUGAGGUUCATT against CSF2RA, the median seed-adjusted z-score is -0.227 (inactive).

UUUUUGAUGUGGACUCAAATT against USP18: the median seed-adjusted z-score is -0.326 (inactive).

Take GGCCUUAGAUGAGUCCCUATT against PABPN1: the median seed-adjusted z-score was -0.757 (inactive).

With CACUAUCAGUUGGAACAGATT against CD36, the median seed-adjusted z-score was -0.000845 (inactive).

(Values after PubChem BioAssay AID1347426 (Functional Genomics Laboratory (NCATS/FGL), 2020).)
